Bioassay records as filed in PubChem BioAssay.
Hits are enriched below; roughly 2.4% of the tested compounds scored in any of these assays.
CHT block: inhibits the human high affinity choline transporter; Q9GZV3; CHT-expressing cells, membrane potential dye, choline response; hits give low values; B-score at 10 µM; actives 0.86% (n = 310,000); AID 488975;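 active means B-score over 3 SD under the library average, and starting fluorescence ratio not unusually high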;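 further: choline stimulus applied at its EC90 after an EC20 pre-addition; B-score computed on integrated fluorescence ratio after choline addition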
TMEM16A inh: inhibitors of mouse TMEM16A calcium-activated chloride channel. actives 1.2% (n = 310,000). Q8BHY3. HEK293 TMEM16A/YFP iodide influx fluorescence, ionomycin. normalized B-score (activity score, 25-100; higher = stronger inhibition) at 10 µM;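 active means ratio plate-corrected score three or more library SD toward inhibition, starting fluorescence score within five deviations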;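 further: score derived from kinetic fluorescence span divided by baseline fluorescence per well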
Target sequence (Q8BHY3 whole entry, looked up): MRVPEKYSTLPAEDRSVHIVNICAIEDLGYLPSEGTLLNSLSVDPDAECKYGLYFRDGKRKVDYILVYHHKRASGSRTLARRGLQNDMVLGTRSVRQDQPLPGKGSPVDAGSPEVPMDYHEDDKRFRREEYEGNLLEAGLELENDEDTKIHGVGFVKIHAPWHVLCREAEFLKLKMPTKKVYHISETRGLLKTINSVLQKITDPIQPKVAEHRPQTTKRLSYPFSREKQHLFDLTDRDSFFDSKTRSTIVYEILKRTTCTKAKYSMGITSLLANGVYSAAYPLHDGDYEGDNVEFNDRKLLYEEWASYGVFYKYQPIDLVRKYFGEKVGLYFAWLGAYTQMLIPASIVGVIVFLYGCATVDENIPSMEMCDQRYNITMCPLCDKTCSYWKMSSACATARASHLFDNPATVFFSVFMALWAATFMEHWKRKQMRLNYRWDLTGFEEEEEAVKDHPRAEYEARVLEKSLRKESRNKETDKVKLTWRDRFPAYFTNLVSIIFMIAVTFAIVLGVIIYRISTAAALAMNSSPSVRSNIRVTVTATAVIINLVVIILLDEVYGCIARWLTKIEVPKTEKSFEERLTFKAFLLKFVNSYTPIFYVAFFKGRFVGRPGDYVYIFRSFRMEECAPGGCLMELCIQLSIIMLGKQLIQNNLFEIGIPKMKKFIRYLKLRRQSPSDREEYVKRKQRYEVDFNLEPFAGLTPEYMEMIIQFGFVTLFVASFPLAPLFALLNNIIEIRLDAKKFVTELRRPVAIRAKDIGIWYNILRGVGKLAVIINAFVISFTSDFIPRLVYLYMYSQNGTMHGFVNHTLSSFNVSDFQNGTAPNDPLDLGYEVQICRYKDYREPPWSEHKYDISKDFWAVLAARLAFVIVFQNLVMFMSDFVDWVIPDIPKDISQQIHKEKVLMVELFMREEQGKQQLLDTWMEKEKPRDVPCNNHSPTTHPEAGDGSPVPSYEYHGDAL
ANO1 activ: activators or potentiators of mouse TMEM16A chloride channel | HEK293 TMEM16A/YFP-H148Q/I152L, iodide quench fluorescence; hits give low values | B-score at 10 µM | actives 0.3% (n = 340,000);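 active means fluorescence-ratio B-score plate-corrected deviation score at least 3 library SD below zero, with starting fluorescence score within 5 deviations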;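 further: channel opened by trigger with iodide after compound preincubation; score built on the fluorescence ratio of max minus min over baseline; more negative score means more quench and so TMEM16A activation or potentiation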
CHT allo act: allosteric activators of human choline transporter CHT | actives 0.49% (n = 310,000) | B-score at 10 µM | AID 488977 | CHT-expressing cells, membrane potential dye, choline EC20; hits give high values; LV-AA mutant CHT in HEK293 cells;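 active means initial fluorescence not abnormally high and integrated response B-score, plate-corrected, over 3 SD above library mean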
CHT inh conf: confirmation of human choline transporter CHT inhibitors; CHT-expressing cells, choline membrane potential dye; LV-to-AA substituted CHT, HEK293 cells; shares compounds with CHT block; actives 70% (n = 2,400); CHT activity remaining % of control (hits give low values), % at 10 µM; AID 493221;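 active means choline transporter activity left, mean of duplicates at 10 µM, below buffer-only control mean minus 3 SD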;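 further: depolarization triggered by choline at its EC90 following an EC20 pre-addition; 0% = hemicholinium-3 full block and 100% = buffer-only control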
HEK293 CHT ctr: CHT inhibitor counter-screen hit in parental HEK293 cells; AID 493222; membrane potential dye, choline response; active = decrease or increase beyond buffer ±3SD; actives 4% (n = 2,400); membrane potential ratio readout (active if shifted either direction beyond buffer ±3SD; no single direction) at 10 µM; shares compounds with CHT block;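 further: parental cells lack the transporter so any hit is non-specific; ratio is peak minus trough fluorescence over baseline after EC90 choline challenge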
* = called active by the depositor; i = inactive; / = not tested or not shown.

SMILES | CHT block | TMEM16A inh | ANO1 activ | CHT allo act | CHT inh conf | HEK293 CHT ctr
c1ccc(C(c2ccccc2)N2CCN(Cc3nnnn3C3CCCC3)CC2)cc1 | -5.57* | i | i | i | i | i
OCCNc1nc2ccccc2n1CCN1CCCCC1 | i | i | i | i | / | /
CC(C)(C)OC(=O)N[C@@H](Cc1ccccc1)c1nnc(S(=O)(=O)Cc2ccccc2)o1 | i | i | / | i | / | /
CCOC(=O)c1cccc(NC(=O)CSc2nc3ccccc3c(=O)n2CC)c1 | i | i | i | i | / | /
Cc1cccc(CCNC(=O)C2CCCN(c3ncnc4c3nc3n4CCCCC3)C2)c1 (stereo not given) | -7.61* | i | i | i | 18.7%* | i
O=C(COC(=O)c1cccc(NS(=O)(=O)c2ccc(F)c(F)c2)c1)NC(=O)NC1CCCCC1 | i | i | i | i | / | /
O=C(O)c1cc2cc(Cl)ccc2oc1=O | i | i | i | i | / | /
Cc1nc(N2CCN(C(=O)c3ccco3)CC2)c(C#N)c2c1CCCC2 | i | i | i | i | / | /
O=C(NNC(=S)Nc1cccc(C(F)(F)F)c1)c1ccccc1Cl | -5.78* | 25* | i | i | i | i
CCC(C)NCCOCCOc1ccccc1-c1ccccc1 (stereo not given) | -5.78* | i | i | i | 47.7%* | -15*
CC(C)c1nc2oc3c(N(C)CCO)ncnc3c2c2c1CCC2 | -5.7* | i | i | i | i | i
COc1cc(N)c(Cl)cc1C(=O)OCC(=O)N1CCCC1 | i | i | i | i | / | /
Cc1ccc(C)c(NC(=S)NCc2ccc3c(c2)OCO3)c1 | i | i | i | i | / | /
CC1CCC(NC(=O)Cn2c3c(c(-c4ccccc4Cl)cc2=O)CCC3)CC1 (stereo not given) | -6.81* | i | i | i | 45.6%* | i
CC(C)C(OC(=O)c1nsc(Cl)c1Cl)C(=O)NCc1ccccc1 (stereo not given) | i | i | i | i | / | /
COc1ccc(C)cc1NC(=O)CN1CCN(c2ccccc2F)CC1 | -4.99* | i | i | i | i | i
Cc1ccc2c(c1)N(CCCC(=O)NCC1COc3ccccc3O1)C(=O)CO2 (stereo not given) | -8.86* | i | i | i | 20.6%* | i
CCOc1ccc(Nc2nc(N3CCOCC3)nc(N3CCOCC3)n2)cc1 | i | i | i | i | / | /
COC(=O)CN1C(c2ccc(OC)cc2)=Nc2ccc(Cl)cc2C1c1ccccc1 (stereo not given) | i | i | i | i | / | /
CC(=O)N(C)c1ccc(OCC(O)CN(c2ccccc2C)S(=O)(=O)c2ccc(C)cc2)cc1 (stereo not given) | -18.1* | i | i | i | -11.3%* | i
CCc1nnc(NC(=O)CSc2ncc(-c3ccccc3)n2C)s1 | -5.46* | i | i | i | 65.3%* | i
CCOc1ncccc1C(=O)NCC1COc2ccccc2O1 (stereo not given) | -5.16* | i | i | i | 67.1%* | i
CCn1c(SCC(=O)Nc2ccc(OC)cc2)nc2nc3c(cc2c1=O)COC(C)(C)C3 | -4.97* | i | i | i | i | i
O=C(c1cccc(-c2nnc(-c3ccccc3)o2)c1)N1CCCCC1 | -6.34* | i | i | i | i | i
CC(=O)N/N=C/c1c(C)[nH]n(-c2ccccc2)c1=O | -5.83* | i | i | i | i | i
SMILES | CHT block | TMEM16A inh | ANO1 activ | CHT allo act | CHT inh conf | HEK293 CHT ctr
Cc1cccnc1NC(=O)c1cccc(S(=O)(=O)N2CCCc3ccccc32)c1 | i | i | i | i | / | /
Cc1nc2nc(-c3ccccc3)cc(=O)n2[nH]1 | i | i | i | i | / | /
O=C1CC2(CCN(C(=O)c3ccc(Cl)cc3)CC2)Oc2ccccc21 | i | i | i | i | / | /
Cc1cccc2sc(N(CCCN(C)C)C(=O)c3ccc(Cl)s3)nc12 | -6.8* | i | i | i | 26.6%* | i
COc1ccc(C(=O)NNC(=S)NC(=O)c2cccs2)cc1 | i | i | i | i | / | /
Cc1cc(C)c(C#N)c(N)n1 | -8.64* | i | i | i | i | i
O=C(COc1ccccc1)Nc1ccncc1Cl | i | i | i | i | / | /
O=C(NCc1cn2ccsc2n1)c1cccs1 | -5.07* | i | i | i | i | i
COCCNC(=O)/C(C#N)=C/c1c(N2CCN(c3ccccc3)CC2)nc2ccccn2c1=O | i | i | i | i | / | /
CCCSc1nc(C)cc(C)c1S(C)(=O)=O | i | i | i | i | / | /
COC(=O)Cn1ncc(N2CC(C)OC(C)C2)c(Cl)c1=O (stereo not given) | i | i | i | i | / | /
CCOC(=O)[C@@H]1[C@H]2COc3ccccc3[C@@H]2N2C(=O)N(c3ccc(F)cc3)C(=O)[C@]12C | i | i | i | i | / | /
O=C(c1ccc(CN2CCc3ccccc3C2)cc1)N1CCN(c2ccc(F)cc2)CC1 | -4.97* | i | i | i | i | i
Cc1ccc2cc(C#N)c(N3CCN(C(=O)c4ccccc4)CC3)nc2c1 | -5.2* | i | i | i | i | i
CC(=O)c1cccc(N(CC(=O)NC2CCCCC2)C(=O)CNC(=O)c2cccs2)c1 | i | i | i | i | / | /
O=C(NNC(=S)Nc1ccc(Br)cc1)c1ccccc1Br | -5.65* | i | i | i | 57.8%* | i
O=C1Nc2cc(C(=O)NCCCN3CCOCC3)ccc2S/C1=C/c1ccccc1F | i | i | i | i | / | /
CCCOc1ccc(C(=O)NNC(=S)NC(=O)c2cccs2)cc1 | -9.45* | 100* | i | i | i | i
COc1ccc(NC(C)(C)c2nnnn2-c2c(C)cccc2C)cc1 | -5.39* | i | i | i | 58.8%* | i
Cc1ccccc1C(=O)NNC(=S)NC(=O)c1ccccc1 | -8.44* | i | i | i | 46.9%* | i
Cc1cc(C)n2c(SCC(=O)NC3CCCC(C)C3C)nnc2n1 (stereo not given) | i | i | i | i | / | /
COc1ccc(C2C(C(=O)N3CCCC3)c3cc(OC)c(OC)cc3C(=O)N2C)cc1OC (stereo not given) | i | i | i | i | / | /
